Screening data as filed in PubChem.
PV pol inh: poliovirus RdRp elongation inhibitors, primary screen, biochemical, fluorescence polarization, total intensity; Genome polyprotein (Poliovirus type 1 (strain Mahoney)), P03300; % elongation, % (compound at 16.7 µg/mL); poliovirus polymerase elongation; stronger effect = lower value; 150,000 tested, 0.66% active; in the data active means % elongation below about 90%
Target sequence (P03300 1749-2209 limits assumed): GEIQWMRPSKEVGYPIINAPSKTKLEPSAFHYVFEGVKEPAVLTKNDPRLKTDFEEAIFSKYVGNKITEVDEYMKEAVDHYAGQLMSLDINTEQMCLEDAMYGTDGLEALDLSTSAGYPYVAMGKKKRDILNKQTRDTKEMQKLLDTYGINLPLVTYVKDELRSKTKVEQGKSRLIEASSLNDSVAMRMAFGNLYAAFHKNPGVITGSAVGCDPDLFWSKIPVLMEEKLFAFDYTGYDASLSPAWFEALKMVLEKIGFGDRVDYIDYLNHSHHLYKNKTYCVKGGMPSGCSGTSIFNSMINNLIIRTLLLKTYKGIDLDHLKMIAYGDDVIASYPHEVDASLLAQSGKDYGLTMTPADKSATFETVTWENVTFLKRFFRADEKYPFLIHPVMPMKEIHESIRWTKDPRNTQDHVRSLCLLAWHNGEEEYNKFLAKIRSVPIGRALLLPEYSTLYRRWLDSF
Mtb MbtI inh: MbtI salicylate synthase inhibitors, primary screen, biochemical, fluorescence intensity; purified MbtI enzyme, fluorescence intensity read-out; P9WFX0; inhibition, % (test concentration not listed); 100,000 tested, 0.89% active; in the data active means inhibition mostly above about 56%, no sharp cut-off; inactive means mostly below about 77%
AID504770: growth inhibition of E. coli YBA685, primary screen, V. cholerae RctB inhibitors. z-score (test concentration not listed). 130,000 tested, 0.27% active. E. coli YBA685 rctB-dependent plasmid, OD600 growth, 3 h; stronger effect = lower value; in the data active means z-score below about -2, passing the limit was not always enough
MenB inh: M. tuberculosis MenB inhibitors, primary screen, biochemical, absorbance. inhibition, % (test concentration not listed). MenB enzyme assay, absorbance read-out. 1,4-dihydroxy-2-naphthoyl-CoA synthase (Mycobacterium tuberculosis (strain ATCC 25618 / …. AID 540299, 2011. 100,000 tested, 0.43% active; in the data active means inhibition above about 21%, passing the limit was not always enough
An asterisk follows results filed as active; . = no result given. An excerpt weighted towards active compounds, which were near 1.5% of everything screened.

SMILES | PV pol inh | Mtb MbtI inh | AID504770 | MenB inh
O=C(O)CCC(C(=O)O)N1C(=O)/C(=C/C=C/c2ccco2)SC1=S (centres undefined) | 89* | 11 | 0.75 | -202
COC(=O)c1ccc(COC(=O)c2cccc(S(=O)(=O)N3CCc4ccccc43)c2)o1 | 108 | -15 | 1.5 | -38
COc1ccc2c(c1)C(=O)N(Cc1ccccc1)C(=O)C2 | 101 | 29 | 0.55 | .
CN(C1CCCCC1)S(=O)(=O)c1ccc(F)c(F)c1 | 104 | -10 | 0.15 | .
O=C(Nc1ccc(N2C(=O)C=CC2=O)cc1Cl)c1ccco1 | 99 | 96* | -0.3 | 11
CN1CCC2(CC1)N=C(c1ccccc1)C(=S)N2 | 101 | 15 | -0.35 | -23
COc1ccc(OCCN(C)C(=O)/C=C/c2nc3ccccc3o2)cc1 | 104 | 10 | -0.1 | -4
CCN(Cc1ccccc1)Cc1cc(Cl)ccc1O | 101 | 4 | 2.1 | -33
Cc1sc2nc[nH]c(=O)c2c1C | 94 | 87* | -0.45 | -9
Cc1cc(C)n(C(C)CNC(=O)c2ccccc2)n1 (centres undefined) | 104 | -9 | -0.85 | -48
CCOC(=O)c1c(NC(=O)CCN2CCC(C)CC2)sc2c1CCC2 | . | . | -0.1 | .
O=C(CC1CCCC1)Nc1nc2ccccc2s1 | 103 | -5 | -0.35 | -51
CC1=NN(c2ccccc2)C(=O)/C1=C1/C(=O)N(c2ccccc2)N=C1C | 57* | 9 | 0.3 | -11
C1CNC(C23CC4CC(CC(C4)C2)C3)=N1 | 102 | 0 | -0.8 | -1
CSC(=NC=[N+](C)C)Nc1ccccc1 | . | . | -0.35 | .
O=S(=O)(/N=c1/cc(-c2ccccc2)ss1)c1ccccc1 | 100 | . | -0.3 | -2
Cc1cc(C)n(C(=O)C(C)NC(=O)c2ccccc2)n1 (centres undefined) | 104 | . | 0.1 | 23*
C1CNCC(CN2CCCC2)C1 (centres undefined) | 103 | -2 | 0.65 | 46*
CCn1nnc2cc(C(=O)N(C3=NC(C)CS3)c3ccc(Cl)cc3)ccc21 (centres undefined) | 105 | -2 | -0.15 | -24
CC1c2nc3ccccc3n2C(CC(=O)NCc2ccc(Cl)cc2)C(=O)N1Cc1ccccc1 (centres undefined) | 99 | 3 | 0.1 | -10
CC(C1CC2CCC1C2)n1c(SCC(=O)Nc2ccc3c(c2)OCO3)nnc1-c1ccco1 (centres undefined) | 103 | 5 | -0.45 | -12
CCN(CC)C(=O)c1sc(NC(=O)C(C)Sc2nc(-c3ccccc3)cc(C(F)(F)F)n2)c(C(=O)OC)c1C (centres undefined) | 84* | . | . | .
N#CC(C(=O)COc1ccccc1)c1ccccc1 (centres undefined) | 102 | 54* | -1.4 | -10
COC(=O)C1=NOC2C(=O)N(c3ccccc3)C(=O)C12 (centres undefined) | . | -3 | -1.4 | .
CC(=O)Nc1ccc(S(=O)(=O)N2CCCC2)cc1Cl | . | . | 0.3 | .
SMILES | PV pol inh | Mtb MbtI inh | AID504770 | MenB inh
CNC(=O)c1ccc(N)cc1 | 103 | . | -0.3 | -13
O=C1CSC(=Nc2cccc3ccccc23)N1 | 102 | -13 | -0.9 | -17
CCc1ccc(S(=O)(=O)c2nnn3c2nc(NCc2ccccc2)c2cc(Cl)ccc23)cc1 | 104 | . | . | .
O=C(c1cc(=O)[nH]c2ccccc12)N1CCSC1=NCCc1ccccc1 | 64* | -5 | 0 | -7
COC(=O)c1c(NC(=O)c2cc3ccccc3o2)sc2c1CCCC2 | 99 | 7 | 1.4 | 10
N#CS/C=C/C(=O)c1ccccc1 | 96 | 100* | -2.7* | -51
COc1ccc2c(c1)Cc1sc(NC(=O)c3ccc(OC)c(Br)c3)nc1-2 | 87* | -7 | 0.25 | -3
O=C(NC1CC1)c1cccc(NC(=O)C2COc3ccccc3C2)c1 (centres undefined) | 101 | -7 | -0.05 | -6
CCN1CCN(CCC(=O)Nc2ccc(C)cc2)CC1 | 100 | -1 | -0.1 | 37*
CCN(c1ccccc1)S(=O)(=O)c1ccc(C(=O)OCC#N)cc1 | 66* | -1 | -0.4 | 12
S=c1[nH]nc(SCc2cccs2)s1 | 98 | 102* | 0.15 | 3
O=C(N/N=C1/C(=O)c2cccc3cccc1c23)c1ccncc1 | 89* | 3 | 0.3 | -32
CCCc1cc(=O)c2c(O)cccc2o1 | . | . | -0.55 | .
COc1ccc(NC(=O)CSC2=NCCS2)cc1 | . | . | -0.9 | .
Nc1cc2ccccc2cc1C(=O)O | 52* | 6 | -0.45 | -15
O=C1C=CC(=O)N1CCc1ccc(Cl)cc1 | 101 | 100* | -1.8 | -7
CCNCC(=O)NCc1cccs1 | 104 | 12 | 0.65 | 10
CCCC(=O)c1ccc2[s+]c3ccccc3[n+](CCCN(C)C)c2c1 | 89* | . | -0.6 | -38
CC(C)(C)c1[nH]oc(=O)c1N=O | . | 14 | -7.3* | .
Cc1ccc(/C=C/C2=Cc3c(sc(N)c3C#N)C(C)(C)C2)o1 | 104 | 89* | 0.4 | -42
c1ccc(CNCCCSc2ncccn2)cc1 | 104 | -4 | -0.5 | -2
CCOc1ccc(-c2cc(CCCC(=O)NCc3cccc(OC)c3)no2)cc1 | 103 | -3 | -0.95 | -34
c1ccc(-c2nc(CSc3nc4ccccc4[nH]3)c(CSc3nc4ccccc4[nH]3)o2)cc1 | 102 | 5 | 0 | -49
O=S(=O)(c1cccc(Cl)c1Cl)N1CCN(c2ncccn2)CC1 | 106 | 4 | 1.9 | -3
O=C(COC(=O)c1ccncc1)NCc1ccccc1 | 103 | -9 | -3.5* | .
SMILES | PV pol inh | Mtb MbtI inh | AID504770 | MenB inh
Cc1nn(-c2ccccc2)nc1CNS(=O)(=O)c1cccs1 | . | . | -3.3* | .
CC(C)n1cc(C(=O)c2ccccc2O)cc1-c1nc2ccccc2c(=O)[nH]1 | 101 | -9 | -0.85 | 8
FC(F)(F)c1ccnc(N2CCOCC2)n1 | . | . | -0.55 | .
O=C1CCN(C(C(=O)Nc2ccc(F)cc2)c2ccccc2)CC1 (centres undefined) | . | -2 | -0.35 | 6
CCCc1nc2sc3c(c2c(=O)n1N)CCCC3 | 100 | 5 | 0.3 | 33*
CCOC(=O)c1c(NC(=O)CSc2nc(-c3ccc(OC)cc3)cc(C(F)(F)F)n2)sc(C)c1C | 86* | . | . | .
O=C(Oc1cccc(Cl)c1Cl)c1ccncc1 | 4.0* | -2 | -1.5 | 1
O=S1NN(c2ccccc2)S(=O)NN1c1ccccc1 (centres undefined) | 72* | 7 | -0.95 | -68
O=C1C=CC(=O)N1CCc1ccccc1 | 102 | 93* | -1.6 | .
Cc1ccc(NC(=O)Nc2cn(C)c(=O)c3ccccc23)c(Cl)c1 | 80* | . | . | .
CCn1c(O)c(N=NC(N)=S)c2ccccc21 | 76* | 78 | 0.05 | -66
Cc1cc(C(=O)O)c2cc(O)ccc2n1 | 99 | . | 0.3 | 9
O=C(O)C1C2C=CC(C2)C1C(=O)NCc1cccs1 (centres undefined) | 99 | -17 | -0.35 | 23*
CCOc1ccc(CCNC(=O)Nc2cn(C)c(=O)c3ccccc23)cc1OCC | 101 | -7 | -0.15 | -12
COc1ccc(-c2cc3nccc(-c4cc(Cl)c(C)cc4O)n3n2)cc1 | 86* | . | . | .
Cc1cccc2nc(-c3ccccn3)c(Nc3ccc(F)cc3)n12 | 120 | . | . | .
Cc1c(C)c2c(=O)n(-c3ccccc3)[nH]c2[nH]c1=O | . | 66* | 1.4 | .
